From PubChem BioAssay AID435003 (Sanford-Burnham Center for Chemical Genomics, 2010)
About 1,700 (0.52%) of roughly 330,000 compounds were called active. Only a selection was taken, and actives are over-represented in it overall. Values without a mark were called inactive. No stated cut-off is given here; in the data, active means inhibition above about 50%; inactive means the rest.

Assay: inhibitors of induced NF-kB luciferase reporter, primary screen, TCR NF-kB activation inhibitor project, cell-based, luminescence, uHTS (AID 435003)
Details: Jurkat, PMA/ionomycin-induced NF-kB luciferase reporter, at 4 µM, active compounds read high

SMILES	inhibition
Cc1ccc(-n2c(C)cc(/C=N/Nc3ccc([N+](=O)[O-])cn3)c2C)c(C)c1	15.1%
C[C@@H]1C[C@@H]2O[C@H]2/C=C\C=C\C(=O)Cc2c(Cl)c(O)cc(O)c2C(=O)O1	56% (active)
Cc1ccc(S(=O)(=O)N(C)C2(C)CCS(=O)(=O)C2)cc1 (configuration not stated)	7.55%
COc1ccc(C2=NN(c3nc4ccccc4s3)C(=O)C2)cc1	-52%
CCCOc1ccccc1C1CC(=O)Nc2cc3c(cc21)OCO3 (configuration not stated)	58.3% (active)
COc1ccccc1CCNC(=O)C(=O)NCCC1CCCCN1S(=O)(=O)c1cccs1 (configuration not stated)	11.1%
COCCOC(=O)c1[nH]c2c(c1C)C(=O)CC(c1ccc(OC)cc1)C2 (configuration not stated)	-19.4%
COc1ccc(S(=O)(=O)Nc2ccc3c(c2)OCO3)cc1Cl	-1.75%
O=C(COC(=O)c1ccc([N+](=O)[O-])cc1Cl)NC(=O)c1ccccc1	3.88%
Cc1cc(=O)[nH]c(Nc2cccc(Br)c2)n1	12.3%
CCc1ccc(NC(=O)Cn2nnc(C(=O)NCc3ccc(OC)cc3)c2N)cc1	13.8%
Cc1ccc(S(=O)(=O)NC(=O)Nc2nc(-c3ccc(F)c(F)c3)cs2)cc1	-14.8%
CCN(CC)c1ccc(/C=N/NC(=O)c2cnccn2)c(O)c1	59.3% (active)
CC/C(=N\NC(=O)c1c(C)nc2ccccn12)c1ccc(Cl)cc1	-10.6%
Cc1cccc(NC(=O)c2cc(S(=O)(=O)N3CCC4(CC3)OCCO4)ccc2F)c1	4.99%
CC(=O)N1CSCC1C(=O)O (configuration not stated)	-5.84%
COc1cc(N=Cc2c(O)[nH]c3ccccc23)cc(OC)c1OC	76.1% (active)
O=c1[nH]snc1-c1c(Cl)cccc1Cl	11.2%
CC(C)(C)NS(=O)(=O)CC12CCC(CC1=O)C2(C)C (configuration not stated)	-14%
O=C(Nc1ccc(Cl)cc1)C1c2cccc[n+]2CC(=O)N1Cc1ccc2c(c1)OCO2 (configuration not stated)	-3.1%
CC(C)(C)NS(=O)(=O)NC(=O)C1=C(N2CCCC2)COC1=O	-4.98%
C/C(=N\NC(=O)c1ccccc1F)c1ccccn1	90.2% (active)
CCOC(=O)c1ccc(NC(=O)Cc2cccs2)cc1	-42.6%
COc1ccc(C(=O)N2CCN(c3ccc(C(C)=O)cc3F)CC2)cc1S(=O)(=O)NC1CC1	-20.9%
COC(c1ccccc1)c1nnc(CCC(=O)N2CCN(CCOc3ccccc3)CC2)o1 (configuration not stated)	14.1%

SMILES	inhibition
CCC(C)NC(=O)C1c2ccccc2C(=O)N1Cc1ccccc1 (configuration not stated)	-0.632%
N#Cc1ccc(-c2ccc(Cl)cc2)nc1Oc1ccc(F)cc1	-19.4%
CC(C)(C)c1ccc(Oc2ccc(N)cc2)cc1	84.9% (active)
COc1ccc(S(=O)(=O)N(C)C[C@H]2Oc3ccc(NS(=O)(=O)c4cccs4)cc3CC(=O)N([C@H](C)CO)C[C@H]2C)cc1	16%
COc1cccc(/C=N/NC(=O)c2[nH]nc3c2CCc2ccccc2-3)c1O	60.8% (active)
N/C(=N\c1nc2ccccc2o1)NC(=O)C(Cc1ccccc1)N1C(=O)c2ccccc2C1=O (configuration not stated)	-5.81%
OCCNCc1cccc(OCc2ccccc2Cl)c1	4.83%
Cc1ccc(S(=O)(=O)N/N=C(\c2ccccc2)C2CC2)cc1	-1.73%
COCc1c(C(=O)N/N=C(\C)c2ccncc2)nnn1-c1nonc1N	-38.2%
COc1ccccc1NC(=O)C1CCCN1S(=O)(=O)c1ccc(Cl)cc1 (configuration not stated)	-8.88%
COc1ccccc1NC(=O)C1=C(C)Nc2nc3ccccc3n2C1c1cccs1 (configuration not stated)	58.1% (active)
CCOc1ccc(NC(=O)CCS(=O)(=O)c2ccc3c(c2)CCCN3C(=O)CC)cc1	-12%
CCOc1ccccc1CNS(=O)(=O)c1cc(-c2cc(C)no2)ccc1C	18%
CC1CCCN(C(=O)CN2C(=O)c3ccccc3S2(=O)=O)C1 (configuration not stated)	-25%
CC(C)Oc1ccc(/C=N/NC(=O)c2nnn(-c3nonc3N)c2CN(C)C2CCCCC2)cc1	-10.3%
Cc1ccc(-n2c(=O)cc(N3CCN(Cc4ccccc4)CC3)[nH]c2=O)cc1	1.04%
COc1ccc(C(=O)COC(=O)C(O)c2ccccc2)c(OC)c1 (configuration not stated)	0.0915%
C[C@@H]1NC(=O)[C@@]2(C)[C@@H](c3ccccc3)[C@H]3COc4ccccc4[C@@H]3N2C1=O	7.9%
O=C(c1ccc(Cl)s1)N(Cc1nnc(-c2ccccc2Cl)o1)C1CC1	-18.3%
Cc1cccc(OCC(=O)NC2CC(C)(C)NC(C)(C)C2)c1	23.8%
COc1ccc(C)c(Cn2c(-c3nonc3N)nc3ccccc32)c1	65.7% (active)
Cc1ccc(S(=O)(=O)N2CCCCC2)cc1C(=O)N(C)CC(=O)Nc1cccc(F)c1	0.943%
C=CCn1c(SCC(=O)NCC2CCCO2)nc2sc(C)c(C)c2c1=O (configuration not stated)	-2.81%
C/C(=N\NC(=O)c1ccoc1C)c1ccccc1O	-29.9%
COc1ccc(NC(=O)/C(Cl)=C(/Cl)S(=O)Cc2ccc(C)cc2)cn1 (configuration not stated)	91.6% (active)

SMILES	inhibition
Cc1ccc(S(=O)(=O)N(C)C)cc1NC(=O)c1n[nH]c(=O)c2ccccc12	-17.4%
CCC(C)c1ccc(NC(=S)NCc2ccccn2)cc1 (configuration not stated)	-14.5%
Cc1cc(C(=O)N/N=C/c2ccccn2)c2ccccc2n1	3.68%
C=CCn1c(SCC(=O)NCCCO)nc2sc3c(c2c1=O)CCC3	6.01%
CCc1ccc(NC2Nc3cc(C)nn3S2)cc1 (configuration not stated)	-76.8%
CCOc1[nH]n(-c2ccc(Cl)cc2)c(=O)c1C=Nc1ccc(O)cc1	56.7% (active)
Cc1ccccc1N1CCN(Cc2nc(Cc3ccccc3F)no2)CC1	5.46%
CCN(CC)CCCNC(=O)c1cc2c(=O)[nH]c3ccc(C)cc3c2s1	-1.96%
COc1ccc(Nc2ncnc3ccc(Br)cc23)c(OC)c1	59.8% (active)
COc1ccc(Cc2cc(-c3ccc(F)cc3)n[nH]c2=O)cc1	-2.24%
O=C(CSc1nnc2c(n1)[nH]c1ccccc12)NC1CCCCC1	21.2%
Cc1ccc2c(=O)oc(N(C)C)nc2c1	1.31%
O=c1cc(-c2ccccc2)[nH]c2cc(F)ccc12	61.5% (active)
Cc1c(/C=N\NC(=O)c2cc3ccccc3o2)c2ccccc2n1C	67.3% (active)
CC1Sc2ccc(S(=O)(=O)CCC(=O)NCc3ccccc3Cl)cc2NC1=O (configuration not stated)	7.46%
COc1cc(OC)nc(N/N=C(\c2ccccc2)c2ccncc2)n1	-5.67%
COc1ccccc1N1CCN(C(=O)c2c(-c3c(Cl)cccc3Cl)noc2C)CC1	-3.34%
COc1ccc(CS(=O)/C(Cl)=C(/Cl)C(=O)Nc2ccc(OC)nc2)cc1 (configuration not stated)	99.4% (active)
CSc1ccc(S(=O)(=O)Nc2cccc(F)c2)cc1	-8.25%
CSc1nc2ccc(NC(=O)c3c(F)cccc3F)cc2s1	-93.5%
CC[C@]1(O)CC2CN(CCc3c([nH]c4ccccc34)[C@@](C(=O)OC)(c3cc4c(cc3OC)N(C=O)[C@H]3[C@@](O)(C(=O)OC)[C@H](OC(C)=O)[C@]5(CC)C=CCN6CC[C@]43[C@@H]65)C2)C1 (some centres not stated)	71.2% (active)
COc1ccccc1CNC(=O)c1cc(=O)c2ccccc2o1	-3.35%
Cc1cc(/C=N/n2cnnc2)c(C)n1-c1ccc2ncccc2c1	9.47%
COc1ccc(NC(=O)N(C)C[C@H]2Oc3ccc(NC(=O)C4CC4)cc3C(=O)N([C@H](C)CO)C[C@@H]2C)cc1	-11.5%
C[C@H](CO)N1C[C@H](C)[C@@H](CN(C)C(=O)NC2CCCCC2)Oc2ccc(NC(=O)c3ccncc3)cc2C1=O	7.62%

SMILES	inhibition
CCOc1cc(C(=O)N2CCc3cc(OC)c(OC)cc3C2)ccc1OC(F)F	78.8% (active)
COc1ccc(Cc2nnc(N/N=C/c3ccccc3O)[nH]c2=O)cc1OC	10.5%
C=CCOc1cccc(C2NC(=O)c3ccccc3O2)c1 (configuration not stated)	3.44%
CC(C)c1ccc(S(=O)(=O)N2CCN(C(=O)c3ccc(N4CCCC4)c([N+](=O)[O-])c3)CC2)cc1	7.91%
COc1ccc2cc1Oc1ccc(cc1)C[C@H]1c3cc(c(OC)cc3CCN1C)Oc1c(O)c(OC)cc3c1[C@H](C2)N(C)CC3	81.7% (active)
Cc1nc2ccccc2nc1N/N=C/c1ccc(O)cc1O	20.4%
COc1ccc(-c2c(NC(=O)c3ccco3)oc3ccc(Cl)cc3c2=O)cc1	-5.27%
Cc1ccc(OCCNC(=O)CN2C(=O)NC3(CCCC3)C2=O)cc1	7.61%
CCOc1ccccc1-c1nc(CN2CCC(C(=O)N3CCOCC3)CC2)c(C)o1	1.89%
Cc1cc(C)n(-c2ccc(C(=O)O)cc2[N+](=O)[O-])n1	-2.8%
Cc1ccc(C(=O)N2CCN(C3CCCCC3)CC2)s1	-4.14%
Nc1cccnc1Sc1ccccc1	3.25%
CCN(CC)CCNC(=O)c1ccc(NC(=O)c2cc(-c3ccncc3)nc3ccccc23)cc1	-38.2%
C=CCn1c(C)cc(C2=NNC(=NCC)SC2)c1C	67.2% (active)
CC(C)c1ccc(-c2noc(C3CCCN(S(C)(=O)=O)C3)n2)cc1 (configuration not stated)	-30.6%
COc1cc(C(=S)NC2CCCCC2)ccc1O	-4.8%
C#CCSc1nnc(-c2sc3ccccc3c2Cl)o1	-65.2%
O=C(O)c1cc2c(cc1NC(=O)c1c(F)cccc1Cl)OCCCO2	17.5%
COc1ccc(C(=O)CCC(=O)Nc2ccc(Cl)cc2)cc1	10.1%
c1ccc(-n2cccc2)c(N2CCCCC2)c1	6.35%
O=C1Oc2ccccc2C(=O)/C1=C/c1ccccc1O	8.95%
COc1ccc(CNS(=O)(=O)c2cc(-c3cc(C)no3)ccc2C(C)C)cc1	50.9% (active)
